The subject of test [1] is Human papillomavirus type 1a protein E7 (residues 44-93). The test can be described thus: HPV1a E7 fragment binders on microarrays, primary screen, biochemical, small-molecule microarray, residues 44-93, 635 nm fluorescence (AID 1108).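 Note: E7 fragment applied at 1 µg/mL in TBST for 1 h at 4 C; score combines spot fluorescence with its signal to noise ratio.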 The settings on record: small-molecule microarray binding, fluorescence 635 nm; higher = more signal.
Test [2] can be described thus: modulators of HCV replicon luciferase signal, primary screen, HCV replication inhibitor project, Huh7 cells, luciferase reporter (AID 1109).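 Note: huh7 hepatoma cells harbouring a luciferase neomycin HCV replicon reporter; luciferase luminescence as measure of HCV replicon replication; test concentration not given here.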 The note with it: 48 h, higher = more signal.
Test [3] deals with Left-right determination factor 2 (Homo sapiens) (UniProt O00292). Briefly: LEFTY2 binders on small-molecule microarrays, primary screen, biochemical, small-molecule microarray, 635 nm fluorescence scan (AID 1110). The note with it: LEFTY2 binding, higher = more signal.
Sequence of Left-right determination factor 2 (Homo sapiens) (O00292 whole entry, looked up): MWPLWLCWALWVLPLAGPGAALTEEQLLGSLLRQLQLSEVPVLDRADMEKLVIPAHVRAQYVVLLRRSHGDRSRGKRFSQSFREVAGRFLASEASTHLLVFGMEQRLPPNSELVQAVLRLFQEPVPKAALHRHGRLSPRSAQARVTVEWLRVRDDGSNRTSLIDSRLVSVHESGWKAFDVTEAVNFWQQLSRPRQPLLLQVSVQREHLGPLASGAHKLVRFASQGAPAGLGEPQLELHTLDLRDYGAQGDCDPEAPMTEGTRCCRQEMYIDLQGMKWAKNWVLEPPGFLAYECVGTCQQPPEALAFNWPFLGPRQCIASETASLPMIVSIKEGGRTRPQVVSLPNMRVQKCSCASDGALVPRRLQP
Test [4] concerns the target Calmodulin-1 (Homo sapiens) (UniProt P0DP23). The test can be described thus: CALM1 binders on microarrays, EGTA buffer, profiling panel, biochemical, small-molecule microarray, Cy5-labelled CALM1 (AID 1111).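 Note: labelled calmodulin applied in Tris saline Tween buffer holding calcium plus EGTA and DTT.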 The note with it: Cy5-CALM1 binding fluorescence, higher = more signal.
Test [5] shares this target. The test can be described thus: calcium-bound CALM1 binders on microarrays, profiling panel, artefact control for SMM control-protein annotation, biochemical, small-molecule microarray, Cy5-labelled CALM1, plus calcium (AID 1112).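 Note: score merges spot fluorescence with signal to noise from triplicate slides.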 The settings on record: Cy5-CALM1 binding fluorescence, higher = more signal.
Test [6] is described as follows: small-molecule microarray binders of probe aWnt5a, primary screen, biochemical, biotinylated probe, 635/667 nm fluorescence (AID 1113).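 Note: score merges 667 nm fluorescence intensity with signal-to-noise per printed feature.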 The settings on record: higher = more signal.
The nature of test [7]: small-molecule microarray binders of probe aShh, primary screen, biochemical, biotinylated probe, 635/667 nm fluorescence (AID 1114).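 Note: probe is biotin-labelled aShh protein from a stem cell growth factor screen; measures binding of labelled protein to compounds printed on the slide; score merges feature fluorescence at 667 nm with signal-to-noise.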 The note with it: higher = more signal.
Test [8] is described as follows: small-molecule microarray binders of probe aNog, primary screen, biochemical, biotinylated probe, 635/667 nm fluorescence (AID 1115).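 Note: probe is biotinylated aNog protein used at 0.15 µg/mL for 1 h at 4 C; z-score combines 667 nm fluorescence of each spot with its signal to noise.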 The settings on record: higher = more signal.
Test [9] concerns the target Torsin-1A-interacting protein 1 (Homo sapiens) (UniProt Q5JTV8). The test can be described thus: LAP1 binders from COS7 cell lysate, primary screen, small-molecule microarray, 635/667 nm fluorescence (AID 1116). The note with it: COS7-hLAP1 lysate binding, 635 nm fluorescence, higher = more signal.
Test [10] concerns the target Alpha-bungarotoxin (Bungarus multicinctus) (UniProt P60615). The test can be described thus: alpha-bungarotoxin binders on microarray, profiling panel, artefact control for SMM control protein annotation, biochemical, small-molecule microarray, Alexa647 label, 635/667 nm fluorescence (AID 1117). The settings on record: alpha-BTX-A647 binding fluorescence, higher = more signal.

Among the data in PubChem BioAssay are composite z-score and z-score values, retold here.

Sequence of Alpha-bungarotoxin (Bungarus multicinctus) (P60615 whole entry, looked up): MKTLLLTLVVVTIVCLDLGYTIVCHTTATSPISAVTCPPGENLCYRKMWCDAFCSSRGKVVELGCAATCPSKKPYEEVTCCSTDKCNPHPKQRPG
Sequence of Torsin-1A-interacting protein 1 (Homo sapiens) (Q5JTV8 whole entry, looked up): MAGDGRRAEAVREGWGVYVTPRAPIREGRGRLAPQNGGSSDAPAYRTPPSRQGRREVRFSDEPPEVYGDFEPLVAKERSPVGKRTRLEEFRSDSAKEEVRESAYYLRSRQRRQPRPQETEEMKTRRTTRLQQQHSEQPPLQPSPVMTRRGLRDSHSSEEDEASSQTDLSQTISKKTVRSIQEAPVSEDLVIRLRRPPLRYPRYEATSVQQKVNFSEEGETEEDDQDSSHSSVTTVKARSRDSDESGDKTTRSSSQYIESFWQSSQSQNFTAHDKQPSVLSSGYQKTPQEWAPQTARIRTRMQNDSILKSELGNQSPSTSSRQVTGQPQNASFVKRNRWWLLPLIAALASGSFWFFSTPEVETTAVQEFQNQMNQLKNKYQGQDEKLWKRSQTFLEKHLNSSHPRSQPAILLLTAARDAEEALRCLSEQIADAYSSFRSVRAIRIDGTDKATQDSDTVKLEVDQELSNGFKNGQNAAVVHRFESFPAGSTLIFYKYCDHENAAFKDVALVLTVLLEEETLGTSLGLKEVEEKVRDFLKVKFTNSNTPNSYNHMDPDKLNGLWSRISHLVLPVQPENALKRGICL

`CO[C@H]1O[C@H](CO)[C@@H](OC(=O)Nc2ccc3c(c2)OCO3)[C@H](OC(=O)Nc2ccc3c(c2)OCO3)[C@H]1OC(=O)Nc1ccc2c(c1)OCO2`: the composite z-score was 1.45 in test [1]; 0.265 in test [3]; 1.52 in test [4]; -0.623 in test [5]; 0.0037 in [6]; 0.503 in [7]. Besides, the composite z-score in test [8] was 0.961; in test [9], 1.21; in test [10], 0.477. Moreover, in [2], the z-score was -0.36.
Consider `COCCOC(=O)N1C(=O)[C@@]2(c3cc(C#Cc4ccc(OC)cc4)ccc31)[C@H](c1ccc(OCCO)cc1)N1[C@H](c3ccccc3)[C@H](c3ccccc3)OC(=O)[C@H]1[C@@H]2C(=O)N1CCc2cc(OC)c(OC)cc2C1`, for which the composite z-score in test [1] is 1.22; in test [3], 0.493; in test [4], 0.784; in [5] it was 0.458; in test [6], -0.203; in test [7], -0.0824. The composite z-score in [8] is -0.0602; in test [9], 0.705; in [10], 0.571. For the same compound, the z-score in [2] is -0.603.
With `CCCC[C@H]1C[C@@H]1[C@@H]1N(P(=O)(c2ccccc2)c2ccccc2)[C@](CO)(c2ccccc2)CC12CC2`, the composite z-score in [1] is 0.992; in test [3] it was -1.58; in test [4] it was 1.85; in [5], 1.08; in test [6], 0.188; in test [7], 0.562. Moreover, the composite z-score in test [8] is 1.75; in test [9] it was 0.0187; in [10], -0.0785. Further, the z-score in test [2] was -2.4.
For the compound `COc1ccc([Si](C)(C)[C@H]2[C@H](CC(=O)N3CCC[C@H]3CO)O[C@@]3(C(=O)N(c4ccccc4)c4ccccc43)[C@@H]2C)cc1`, the composite z-score in test [1] is -0.542; in test [3] it was 0.301; in test [4] it was -0.363; in [5], -0.366; in test [6] it was -0.156; in [7] it was -0.13. The results for the composite z-score in test [8], in [9] and in [10] were -0.1, 0.429 and 0.0488, respectively. This compound came in with a z-score in test [2] of -1.12.
As to `COCCOC(=O)N1C(=O)[C@@]2(c3cc(C#CC4=CCCCC4)ccc31)[C@H](C(=O)N1CCN(c3ncccn3)CC1)[C@H]1C(=O)O[C@H](c3ccccc3)[C@H](c3ccccc3)N1[C@@H]2c1ccc(OCCO)cc1`, the composite z-score is 0.973 in test [1]; 0.819 in test [3]; 0.585 in test [4]; -0.252 in test [5]; 0.0026 in test [6]; -0.229 in test [7]. Further, the results for the composite z-score in test [8], in [9] and in test [10] were 0.749, 1.48 and 0.229, respectively. This compound gave a z-score in [2] of -1.46.
`C=CC[C@]1(C(=O)NCCN2CCOCC2)N=C(c2ccc(OCCCO)cc2)O[C@H]1c1ccccc1N=[N+]=[N-]`: the composite z-score in [1] is 1.01; in [3] it was 0.26; in [4], 1.34; in test [5], -0.0083; in test [6], 0.048; in test [7], -0.155. The figures for the composite z-score in test [8], in test [9] and in [10] were 1.39, 1.36 and 1.3, respectively. The compound further had a z-score in [2] of -0.44.
On to `[N-]=[N+]=NCc1ccccc1C[C@@]1(C(=O)NCc2ccccc2)N=C(c2ccc(OCCCO)cc2)O[C@@H]1c1ccccc1CN=[N+]=[N-]`, for which the composite z-score is -0.0428 in test [1]; -0.372 in [3]; 1.51 in test [4]; 0.924 in test [5]; 0.178 in test [6]; 0.274 in [7]. Also, the composite z-score is 1.88 in test [8], 2.59 in [9] and 1.49 in [10]. Moreover, in test [2], the z-score is -2.52.
With `Cn1c2c(c3ccccc31)C(=O)C1NC2C=CC1(C)C(=O)OCc1ccccc1` (stereo not given), the composite z-score in [1] was -0.369; in [3] it was -1.71; in [4], 0.682; in test [5] it was 1.13; in [6], -0.0887; in test [7], 0.123. Also, the composite z-score turned out to be 0.771 in test [8], 1.38 in [9] and 1.92 in [10]. The compound further came in with a z-score in test [2] of -0.836.
Consider `C=C(CCCC)/C(=C/C[C@H](OC(C)=O)c1ccc(CO)o1)c1cc(C(=O)OC)ccc1OC`, for which the composite z-score in [1] was 1.4; in [3] it was 0.305; in test [4], 0.184; in test [5], -0.592; in test [6], -0.101; in [7], 0.0639. The composite z-score in test [8] was found to be 0.116; in [9], 0.599; in test [10], 1.44. In test [2], this compound registered a z-score of -1.58.
Consider `CCOC(=O)C[C@H]1[C@H](OC(=O)c2ccc(C(=O)c3ccccc3)cc2)[C@@H](NC(=O)c2ccc3ccccc3n2)c2cc(OCCCO)ccc2N1C(=O)c1ccc2ccccc2n1`, for which the composite z-score in test [1] is 1.03; in test [3], 0.691; in test [4] it was 0.338; in test [5] it was -0.59; in test [6] it was 0.0761; in test [7], -0.0904. The composite z-score was -0.158 in test [8], 1.92 in test [9] and 0.583 in test [10]. Besides, the z-score in [2] is -0.931.
In the case of `CC(C)NC(=O)[C@@H]1c2ccccc2C(=O)N(C2CCCCC2)[C@H]1c1ccc(CO)cc1`, the composite z-score in test [1] is 1.13; in [3], 0.0474; in test [4] it was 0.166; in test [5], 0.808; in test [6], 0.0279; in [7], -0.195. In addition, the composite z-score in test [8] amounted to 0.342; in [9] it was 0.416; in test [10] it was 1.01. In [2], this compound showed a z-score of -1.48.
As to `O=C1[C@H]2C=C(Br)[C@H](C[C@@H]2OCCOCCO)[C@@]12CO2`, the composite z-score was 0.0617 in test [1]; 0.348 in test [3]; -0.2 in test [4]; -0.341 in test [5]; -0.0944 in test [6]; -0.0769 in test [7]. For the same compound, the results for the composite z-score in test [8], in test [9] and in test [10] were -0.303, 0.0452 and 0.554, respectively. The z-score in test [2] is -1.85.
As to `[N-]=[N+]=NCc1ccccc1C[C@]1(C(=O)NCC(O)CO)COC(c2ccc(OCCCO)cc2)=N1` (stereo not given in full), the composite z-score was 0.912 in [1]; -0.645 in [3]; 2.44 in test [4]; 0.911 in [5]; 0.188 in [6]; -0.0341 in test [7]. The composite z-score in test [8] was found to be 1.17; in test [9], 3.34; in test [10] it was 3.01. This compound displayed a z-score in test [2] of -1.84.
Regarding `O=C1OCCC=C[C@H]2OC34C=CCN(c5ccc6ccccc6c5)C(=O)[C@H]3N(CCCCCCO)C(=O)[C@@H]4C12` (stereo not given in full), the composite z-score in test [1] was 0.404; in test [3], -0.431; in [4] it was -0.611; in test [5], -0.321; in test [6], -0.176; in [7], -0.0337. Besides, the composite z-score is -0.201 in test [8], 0.164 in [9] and -1.37 in test [10]. The z-score in [2] amounted to 0.0919.
On to `C=CCN1Cc2ccccc2C[C@]2(N=C(c3ccc(OCCCO)cc3)O[C@@H]2c2ccccc2)C1=O`, for which the composite z-score in [1] was 1.18; in test [3] it was 0.915; in [4] it was 0.054; in test [5], -0.83; in test [6], -0.006; in [7], -0.0119. In addition, the composite z-score in [8] stood at 0.838; in [9] it was 2.68; in test [10], 1.03. The same compound came in with a z-score in test [2] of -2.51.
As to `CCCCCCCCCCC(O)C1C=CC2C(=O)N(c3ccccc3)C(=O)C2N1Nc1ccc([N+](=O)[O-])cc1` (stereo not given), the composite z-score is 1.41 in test [1]; -0.193 in test [3]; 1.01 in test [4]; 0.496 in test [5]; -0.0263 in [6]; -0.0146 in [7]. Also, the composite z-score in test [8] was 1.1; in [9], -0.105; in [10] it was 1. The compound also gave a z-score in test [2] of -2.47.
For `COCCCNC(=O)[C@@]1(C)c2ccccc2C(=O)N(Cc2ccccc2)[C@H]1c1ccc(CO)cc1`, the composite z-score was 1.38 in test [1]; -2.9 in [3]; -0.652 in test [4]; -0.634 in test [5]; -0.124 in [6]; 0.0284 in [7]. Moreover, the composite z-score in test [8] was -0.255; in test [9], 1.64; in [10], -0.564. The compound further gave a z-score in test [2] of -1.86.
